The panel holds about 83,000 compounds, 20% with a hit somewhere; the sample as a whole holds those more often.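 Step 1: grow cells in 96-well plates. Step 2: add test compound at a single concentration. Step 3: incubate 48 h. Step 4: record percent growth.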 Values without a mark were called inactive. Calls of active or inactive are those of the source. Rule for the calls: active = growth percent below 10; inactive = the rest.

Holding throughout (assay): NCI-60 one-dose screen, 48 h (100 = growth as untreated, 0 = no growth, -100 = all killed)
What all share (conditions): 10 µM unless noted

Assay [1] relates to T-47D breast.
Assay [2] deals with BT-549 breast.
For assay [3], the system named is MDA-MB-435 melanoma.
Assay [4] has as its system SW-620 colon.
Assay [5] deals with MCF7 breast.
The subject of assay [6] is HCT-116 colon.
The subject of assay [7] is HCC-2998 colon.
Assay [8] deals with KM12 colon.

For the molecule `CC(Sc1nc2ccccc2c(=O)n1CCc1ccc(S(N)(=O)=O)cc1)C(=O)Nc1ccc(Cl)cc1` (stereo not given), the growth is 67.6% in assay [1]; 102% in assay [2]; 98.7% in assay [3]; 98.1% in assay [4]; 84.6% in assay [5]; 79.9% in assay [6]. In addition, the growth in assay [7] was 103%; in assay [8], 97.5%.
In the case of `COc1cc2oc(-c3cccc(C(=O)Nc4ccc5c(c4)OCO5)c3)cc(=O)c2c(O)c1OC`, the growth in assay [1] was 69.5%; in assay [2], 84%; in assay [3], 79.1%; in assay [4], 84.5%; in assay [5] it was 91.6%; in assay [6], 57%. In addition, the results for the growth in assay [7] and in assay [8] were 105% and 70.6%, respectively.
Turning to `OC(c1cccc(C(F)(F)F)c1)c1cnccc1NC1CCCCC1` (stereo not given), the growth in assay [1] is 49.1%; in assay [2] it was 93.5%; in assay [3], 86.6%; in assay [4], 77.6%; in assay [5], 71.4%; in assay [6], 51.1%. For the same molecule, the growth in assay [7] was -11.3% (active); in assay [8] it was 80.8%.
As to `CC(C)=CCC[C@](C)(O)[C@H]1CC[C@]2(C)[C@@H]1CC[C@@H]1[C@@]3(C)C/C(=C/c4ccccc4)C(=O)C(C)(C)[C@@H]3CC[C@]12C`, the growth is 87.4% in assay [1]; 100% in assay [2]; 90.3% in assay [3]; 80.4% in assay [4]; 94.6% in assay [5]; 85.1% in assay [6]. The growth was 98.8% in assay [7] and 90% in assay [8].
`Cc1cccc(C)c1N=c1oc2ccc(Cl)cc2nc1-c1ccccc1O`: the growth in assay [1] was 37.8%; in assay [2], 107%; in assay [3], 99.3%; in assay [4] it was 91%; in assay [5] it was 67.9%; in assay [6], 76.6%. Moreover, the figures for the growth in assay [7] and in assay [8] were 93.8% and 98.9%, respectively.
Take `COc1cc(NC(=O)CSc2nc3ccc(C)cc3c(=O)n2Cc2ccccc2)cc(OC)c1OC`: the growth in assay [1] is 22.8%; in assay [2], 53.3%; in assay [3], 67.3%; in assay [4], 81.3%; in assay [5], 71%; in assay [6] it was 43.4%. For the same molecule, the growth was 76% in assay [7] and 57.9% in assay [8].
Consider `O=S(=O)(NCCNc1nccc(-c2c(-c3cccc(O)c3)nc3occn23)n1)c1ccc(Cl)cc1`, for which the growth was 91.7% in assay [1]; 116% in assay [2]; 45.4% in assay [3]; 125% in assay [4]; 82% in assay [5]; 87.6% in assay [6]. In addition, the growth in assay [7] is 135%; in assay [8] it was 91.3%.
For `Cc1cc2c(c(C)c1Cl)C(=O)/C(=C/c1ccc(O)c(O)c1)O2`, the growth in assay [1] is 90.5%; in assay [2] it was 104%; in assay [3], 106%; in assay [4], 105%; in assay [5], 89.4%; in assay [6], 112%. Moreover, the growth in assay [7] is 112%; in assay [8], 109%.
Regarding `C=C(C)[C@@H]1CC[C@]2(C(=O)N[C@@H](Cc3ccccc3)C(=O)OC)CC[C@]3(C)[C@H](CC[C@@H]4[C@@]5(C)CCC(=O)C(C)(C)[C@@H]5CC[C@]43C)[C@@H]12`, the growth in assay [1] was 64.8%; in assay [2], 105%; in assay [3] it was 90.6%; in assay [4], 95.4%; in assay [5], 84.6%; in assay [6], 68.4%. The figures for the growth in assay [7] and in assay [8] were 98.2% and 75.2%, respectively.
As for `CCc1c2c(nc3ccc(OCc4ccc(B(O)O)cc4)cc13)-c1cc3c(c(=O)n1C2)COC(=O)[C@]3(O)CC`, the growth in assay [1] was -1.27% (active); in assay [2] it was -3.67% (active); in assay [3], 6.63% (active); in assay [4], 13.8%; in assay [5], 1.65% (active); in assay [6] it was 4.57% (active). The values for the growth in assay [7] and in assay [8] were 19.2% and 1.86% (active), respectively.
For the molecule `COc1cccc2c1c1nc3cc(C)c(C)cc3nc1n2CCN(C)C`, the growth in assay [1] was 30.1%; in assay [2], 68.8%; in assay [3] it was 31.3%; in assay [4], 12.6%; in assay [5], 4.64% (active); in assay [6] it was 14.4%. Besides, the results for the growth in assay [7] and in assay [8] were 44.6% and 29.2%, respectively.
As for `O=S(=O)(NCCNc1nccc(-c2c(-c3cccc(F)c3)nc3sccn23)n1)c1ccc(Br)cc1`, the growth in assay [1] is 30.5%; in assay [2], 63.3%; in assay [3] it was 21.3%; in assay [4], 54.8%; in assay [5] it was 23.5%; in assay [6] it was 33.9%. The figures for the growth in assay [7] and in assay [8] were 79.5% and 42.5%, respectively.
As to `C=C1C(=O)O[C@H]2[C@H]1CC/C(COC(=O)NCc1c[nH]c3ccc(Cl)cc13)=C\CC[C@@]1(C)O[C@@H]21`, the growth is -76.2% (active) in assay [1]; -65.6% (active) in assay [2]; -88.4% (active) in assay [3]; -74.3% (active) in assay [4]; 17.2% in assay [5]; -90.1% (active) in assay [6]. Also, the growth in assay [7] was 70.4%; in assay [8], 13.8%.
Regarding `COc1ccc(C(=O)Nc2cccc(C3CCc4c(cc(OC)c(OC)c4OC)O3)c2)cc1` (stereo not given), the growth is 15.8% in assay [1]; 40.9% in assay [2]; -14.9% (active) in assay [3]; 28.8% in assay [4]; 33.1% in assay [5]; 23.1% in assay [6]. The values for the growth in assay [7] and in assay [8] were 80.1% and 29.4%, respectively.
Regarding `CCCOc1ccc(/C=N/Nc2cc(C)nc3ccc(Br)cc23)cc1`, the growth was 96.4% in assay [1]; 99.3% in assay [2]; 85.8% in assay [3]; 6.14% (active) in assay [4]; 37.3% in assay [5]; 26.6% in assay [6]. Further, the growth in assay [7] was 57.3%; in assay [8], 76.2%.

For the origin of these results see PubChem BioAssay (NCI).
